Screens from PubChem BioAssay.
KCNQ2 block: inhibitors of rat KCNQ2 potassium channel; O88943; hit rate 1.1% among 310,000; CHO-K1 KCNQ2, FluxOR thallium flux, 20 min; stronger effect = lower value; B-score at 10 µM; AID 2156;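 active means fluorescence ratio B-score at most minus 3 library SDs, with starting brightness B-score within 2 library SDs, cut at about -5.5 in these data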
Target sequence (O88943 whole entry, looked up): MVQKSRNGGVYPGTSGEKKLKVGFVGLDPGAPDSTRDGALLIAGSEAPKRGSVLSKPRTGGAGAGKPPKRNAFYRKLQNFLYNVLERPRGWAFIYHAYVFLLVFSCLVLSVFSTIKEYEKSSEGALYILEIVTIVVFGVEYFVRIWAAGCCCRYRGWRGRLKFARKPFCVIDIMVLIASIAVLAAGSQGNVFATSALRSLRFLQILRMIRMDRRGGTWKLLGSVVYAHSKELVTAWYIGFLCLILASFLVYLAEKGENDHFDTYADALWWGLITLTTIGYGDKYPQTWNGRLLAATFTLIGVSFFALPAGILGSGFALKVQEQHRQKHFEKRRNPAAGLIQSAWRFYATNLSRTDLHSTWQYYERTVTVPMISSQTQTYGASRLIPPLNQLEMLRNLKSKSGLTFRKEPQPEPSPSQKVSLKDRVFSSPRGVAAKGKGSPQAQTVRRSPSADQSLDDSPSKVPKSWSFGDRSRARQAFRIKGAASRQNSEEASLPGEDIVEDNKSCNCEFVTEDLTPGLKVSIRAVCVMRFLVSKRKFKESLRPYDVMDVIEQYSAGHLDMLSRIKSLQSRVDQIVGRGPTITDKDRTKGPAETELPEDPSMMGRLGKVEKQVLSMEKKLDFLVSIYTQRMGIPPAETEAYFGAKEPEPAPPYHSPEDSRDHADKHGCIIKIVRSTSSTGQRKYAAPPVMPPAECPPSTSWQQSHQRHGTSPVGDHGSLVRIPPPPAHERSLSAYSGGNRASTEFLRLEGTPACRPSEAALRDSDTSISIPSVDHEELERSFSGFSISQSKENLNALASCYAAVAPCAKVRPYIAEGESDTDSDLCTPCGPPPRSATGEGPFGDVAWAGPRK
KCNQ2 pot: potentiators of rat KCNQ2 potassium channel. O88943. hit rate 0.54% among 310,000. CHO-K1 KCNQ2, FluxOR thallium flux fluorescence; stronger effect = higher value. B-score at 10 µM;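 active means fluorescence ratio B-score at least 3 SD of library B-scores, with initial fluorescence B-score within 3 of them, cut at about 5.3 in these data; same plate scores as AID 2156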;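 further: B-score of peak minus minimum over baseline fluorescence ratio after K+ and Tl+ stimulus; positive B-score means potentiation of KCNQ2 with more thallium influx and brighter signal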
Large screens that a line does not name were inactive. Hits are enriched below; roughly 1.6% of the tested compounds scored in any of these assays.

Cc1oc2c(cc(NS(=O)(=O)c3ccc(C(C)C)cc3)c3ccccc32)c1C(=O)O	KCNQ2 block -5.8
COc1cc(C(=O)OC2CC3CCC2(C)C3(C)C)ccc1OC(C)=O (stereo not given)	KCNQ2 block -5.7
CCOc1ccc2c(c1)C(C)=CC(C)(C)N2S(=O)(=O)c1ccc(F)cc1	none (no result: KCNQ2 pot)
Cc1ccc(S(=O)(=O)N2c3ccccc3OCC2c2ccccc2)cc1 (stereo not given)	none (no result: KCNQ2 pot)
COc1ccc2nc(N3C(=O)/C(=C/c4ccccc4)NC3=S)sc2c1	KCNQ2 pot 23
O=C(CN1CCN(S(=O)(=O)/C=C/c2ccccc2)CC1)NCC(F)(F)F	none
Cc1ccc(Sc2nc(C)c([N+](=O)[O-])c(C)c2C#N)cc1	none (no result: KCNQ2 pot)
Brc1ccc(NCc2cccc3ccccc23)nc1	KCNQ2 block -6
O=C(O)CSc1nnc(CNc2ccc(F)cc2)n1-c1ccccc1	none
CSc1ccccc1OCc1cc(C(=O)N(C)C2CCCc3ccccc32)no1 (stereo not given)	none (no result: KCNQ2 pot)
CCc1ccc2[nH]c3nc(N/N=C/c4ccc(O)cc4O)nnc3c2c1	none
COc1cccc(OC)c1C(=O)Nc1ccncc1	none
O=C(Nc1ccc(F)c(F)c1)c1cnc(-c2ccccc2)nc1-c1ccccc1	KCNQ2 block -5.6
CCn1c(C(=O)O)c(S(=O)(=O)c2ccc(Cl)cc2)c2ccccc21	none (no result: KCNQ2 pot)
COc1ccc(S(=O)(=O)NCC2CCC(C(=O)NCc3ccc(F)cc3)CC2)cc1 (stereo not given)	none (no result: KCNQ2 pot)
Cc1c(C(=O)N2CCCCCC2)c(S(=O)(=O)Nc2ccc(F)cc2)c(C)n1C	none (no result: KCNQ2 pot)
CCOC(=O)C1CCN(CC(=O)c2ccc(O)c(C)c2O)CC1	none
N/C(Cc1ccc([N+](=O)[O-])cc1)=N\OC(=O)CC1CCCCC1	KCNQ2 pot 8
COC(=O)c1ccc(N2CCCCC2)c(N)c1	none (no result: KCNQ2 pot)
COc1ccccc1C(=O)NCC(c1ccco1)N1CCc2ccccc21 (stereo not given)	KCNQ2 block -6.3
CC1CCN(CCCn2c(SCC(=O)Nc3ccccc3Cl)nc3ccccc3c2=O)CC1	none (no result: KCNQ2 pot)
C=CCn1c(C)cc(C(=O)CSc2nc3ccccc3[nH]2)c1C	KCNQ2 block -7.47
c1ccc(CO/N=C(\c2ccc(C3CC3)nc2)C2CC2)cc1	KCNQ2 block -7
CC(C)OC(=O)c1c(NC(=O)c2ccco2)sc2c1CCCCC2	KCNQ2 block -6.3
CCC(C)NC(=O)COC(=O)c1oc2ccccc2c1CSc1ccc(Cl)cc1 (stereo not given)	KCNQ2 block -6.09
CCN1C(=O)[C@H]2[C@@H](c3ccc(Cl)cc3)N3C(=O)CN(CC4CC4)C(=O)[C@@]3(Cc3ccccc3)[C@H]2C1=O	none
COC(=O)C1CN(C(=O)COc2ccc(C)cc2)c2ccccc2O1 (stereo not given)	none
Cc1ccc(NC(=O)CN(C)C(=O)c2ccccc2OCc2c(C)noc2C)cc1	none (no result: KCNQ2 pot)
CC(C)c1nc(N2CCN(C(=O)c3ccccc3)CC2)c(C#N)c2c1COC(C)(C)C2	none (no result: KCNQ2 pot)
CC12CCC(=O)N1C(C(=O)Nc1nnc(SCc3ccc(F)cc3)s1)CS2 (stereo not given)	none
CC(C)=CCc1c(-c2ccc(O)cc2O)oc2cc3c(c(O)c2c1=O)C=CC(C)(C)O3	none (no result: KCNQ2 pot)
O=c1c2c(nc3n1CCS3)c1cc(F)ccc1n2Cc1cc(=O)n2cc(Cl)ccc2n1	none (no result: KCNQ2 pot)
O=C(N/N=C/c1cc(Br)cc(Br)c1O)c1ccncc1	none
O=C(NC(Cc1ccccc1)C(=O)N1CCc2ccccc2C1)c1ccccc1 (stereo not given)	KCNQ2 block -6.3
CCOC(=O)/C(C(=O)Nc1ccc(Br)cc1)=C1/NC(C)(C)Cc2ccccc21	none (no result: KCNQ2 pot)
Cc1ccc(CNC(=O)Nc2ccc(F)cc2)n1C	none
CC(=O)c1cccc(S(=O)(=O)NCCC(=O)O)c1	none
O=C(c1ccco1)N1CCN(Cc2cc(=O)c(OCc3ccc([N+](=O)[O-])cc3)co2)CC1	none
Cc1ccc(S(=O)(=O)N2CCCOC2CNC(=O)C(=O)NC2CCCCC2)cc1 (stereo not given)	none (no result: KCNQ2 pot)
CCCCc1c(C(=O)O)cc(OC)cc1C(=O)O	none
Cn1cc(/C=C(\NC(=O)c2ccccc2Cl)C(=O)N2CCOCC2)c2ccccc21	KCNQ2 block -7.04
O=C(CS(=O)(=O)c1cn(CC(=O)N2CCCC2)c2ccccc12)Nc1ccccc1F	none (no result: KCNQ2 pot)
O=C(NCc1ccc2c(c1)OCO2)C1CCCN1C(=O)Nc1ccc(Cl)cc1 (stereo not given)	none
COc1ccccc1C1=NOC(Cn2c(NCCCO)nc3c2c(=O)n(C)c(=O)n3C)C1 (stereo not given)	none
CS(=O)(=O)N(CC(=O)Nc1ccccc1-c1ccccc1)c1ccccc1	none (no result: KCNQ2 pot)
CCOC(=O)N1CCC(NC(=O)c2oc3c(C)c(C)ccc3c2C)CC1	KCNQ2 block -5.66
Cc1ccccc1CSc1ccc(-c2ccc3c(c2)OCO3)nn1	KCNQ2 block -5.77
CCN1CCN(C(=O)/C=C/c2ccc(C)o2)CC1	none (no result: KCNQ2 pot)
COC(=O)c1ccc(C(=O)OC)c(NC(=O)CCc2ccc(C)o2)c1	none
CC(C)COC(=O)N1C[C@H](O)C[C@H]1C(=O)Nc1ccc(Cl)cc1	none
Cc1ccc2c(c1)N(S(=O)(=O)c1ccc(F)cc1)C(C(C)(C)C)CO2 (stereo not given)	KCNQ2 block -6.9
CC1(C)Cc2c(C#N)c(N3CCCC3)nc(-c3ccco3)c2CO1	KCNQ2 block -9.1
O=C(Nc1nc2c(F)cccc2s1)c1ccco1	none
Cc1ccc(S(=O)(=O)Nc2c(O)ccc3ccccc23)cc1	none
COC(=O)[C@H](C)NC(=O)NC1CCCc2ccccc21 (stereo not given in full)	KCNQ2 block -6.47
Cc1c(CNCCc2ccccc2Cl)c(C(=O)O)c(C)n1-c1ccccc1	none
Cc1ncsc1C(=O)N1CCCC(C(=O)c2ccc3ccccc3c2)C1 (stereo not given)	none
O=C(CNC(=O)c1ccc2c(c1)OCCO2)N/N=C/c1ccc([N+](=O)[O-])cc1	none
O=C(CNC(c1ccccc1)c1ccccc1)Nc1ccccc1F	none (no result: KCNQ2 pot)
CCCN(CCC)c1nc(C#N)nc(N(CCC)CCC)n1	KCNQ2 block -7.93
Cc1ccc(S(=O)(=O)NCCc2ccccc2)cc1	none (no result: KCNQ2 pot)
Cc1cc(C)cc(N(CC(=O)N2CCN(c3ccccc3)CC2)S(=O)(=O)c2c(C)noc2C)c1	KCNQ2 block -6.54
COc1cc(OC)cc(C(=O)N2CCN(C(=O)c3cccs3)CC2)c1	none (no result: KCNQ2 pot)
Cc1ccc(S(=O)(=O)NCCC(=O)Nc2ccc(S(=O)(=O)NC(C)C)cc2)cc1	none
COc1ccc(/C=C2\C(=O)N(Cc3ccc(F)cc3)CC(=O)N2Cc2ccccc2)cc1	KCNQ2 block -6.09
Cn1c(=O)n(CC(N)=O)c(=O)c2c1nc(Br)n2Cc1ccccc1	none
CCC(c1nnc(SCc2nc3ccccc3s2)n1Cc1ccccc1)N(C)C (stereo not given)	KCNQ2 block -6.3
Cc1ccc(S(=O)(=O)N[C@H](C(=O)OCC(=O)N2N=C(c3ccc(Cl)cc3)CC2c2ccco2)C(C)C)cc1 (stereo not given in full)	KCNQ2 block -6.1
O=C(COc1ccc(Br)cc1)N1CCOCC1	none (no result: KCNQ2 pot)
Cc1ccc(-c2cc(C(=O)N3CCCC(C(F)(F)F)C3)c3ccccc3n2)o1 (stereo not given)	none (no result: KCNQ2 pot)
CCOC(=O)C1=C(c2ccccc2)N(C)C(=O)NC1c1ccc(OC(F)F)c(OC)c1 (stereo not given)	KCNQ2 block -5.6
CSc1ccccc1C(=O)N(C)C(c1ccccc1)c1ccccc1	KCNQ2 block -5.7
Cc1c(O)ccc(-c2n[nH]c(C(=O)O)c2-c2nc3ccccc3s2)c1O	none (no result: KCNQ2 pot)
O=C(CNC(c1ccccc1)c1ccccc1)NCc1ccccc1Cl	KCNQ2 block -6
Cc1cc(C)n(-c2nc3ccccc3nc2N2CCN(C(=O)c3ccc(F)cc3)CC2)n1	none (no result: KCNQ2 pot)
CCN(CC)S(=O)(=O)c1ccc(N2CCOCC2)c(NC(=O)c2cc3ccccc3oc2=O)c1	KCNQ2 block -5.5
